Screening results as filed in PubChem BioAssay.
Bead autofluor – flagged as autofluorescent in microsphere protease counterscreen; compound autofluorescence counterscreen, microsphere flow cytometry; hits give high values; fluorescence intensity (test concentration not listed); hit rate 3.1% among 360,000; in the data active = fluorescence intensity above about 16000; inconclusive = no clear call, values can overlap the other calls
Anthrax LF prot – Bacillus anthracis LF protease inhibitors, primary screen, biochemical, multiplex microsphere, MLPCN library; Lethal factor (Bacillus anthracis), P15917; multiplex microsphere protease cleavage assay; inhibition, % at 10 µM; hit rate 0.12% among 360,000; AID 588501, 2011
BoNT-A LC inh2 – BoNT/A light chain protease inhibitors, primary screen, biochemical, flow cytometry, MLPCN library; hit rate 0.17% among 360,000; Botulinum neurotoxin type A light chain protease (Clostridium botulinum A str. ATCC 3502); multiplex microsphere protease substrate cleavage; inhibition, % at 10 µM
BoNT F protease – BoNT/F light chain protease inhibitors, primary screen, biochemical, flow cytometry, MLPCN library; Botulinum neurotoxin type F light chain protease (Clostridium botulinum); Multiplex microsphere protease cleavage assay; inhibition, % at 10 µM; hit rate 0.22% among 360,000; in the data active = inhibition above about 35%, passing the limit was not always enough; inconclusive = no clear call, values can overlap the other calls
Large screens that a line does not name were inactive. Rows were chosen to be rich in hits. Some 3.5% of all compounds tested hit in one or more screens of this group. Cut-off read from the data, not from the text of the source, unless noted: active = inhibition above about 30%; inconclusive = no clear call, values can overlap the other calls; inactive = below that.

Cc1cccc(NC(=O)c2ccc(Cn3cc(C(F)(F)F)ccc3=O)cc2)c1	Bead autofluor 16900
CC(=O)c1cccc(NC(=O)c2csc(-n3nc(C)cc3C(F)(F)F)n2)c1	Bead autofluor 22022, BoNT-A LC inh2 inconclusive
CCOc1ncccc1C(=O)OCC(=O)Nc1cc(S(=O)(=O)N2CCOCC2)ccc1C	none
O=C(Cn1nnc(-c2ccc(CN3CCOCC3)cc2)n1)N1CCCc2ccccc21	Bead autofluor 22876
COc1ccccc1N1CCN(c2nc3c(C)cccn3c(=O)c2C=O)CC1	Bead autofluor 20185, BoNT-A LC inh2 inconclusive
CCCC1=C(C(=O)OCC)C(c2ccc(F)cc2)n2ncnc2N1 (configuration not stated)	none
Cc1cc(C)c2c(c1)/C(=C/C(=O)c1ccc(Br)s1)C(=O)N2	Bead autofluor 21983, BoNT-A LC inh2 inconclusive
C=CCOc1ccc(CC2C(=O)N(C)C(=O)N(C)C2=O)cc1	none
Cc1ccc(NC(=S)NCc2ccc(Cl)cc2)c(OC(F)F)c1	none
CCCN(CCC)C(=O)CC(c1ccccc1)c1cc(Br)ccc1O (configuration not stated)	Bead autofluor 22655
O=C(CSc1ccc2nnc(-c3ccc(F)cc3)n2n1)NCC1CCCO1 (configuration not stated)	BoNT-A LC inh2 inconclusive
Clc1cccc(Cl)c1CO/N=C/c1c(-c2ccccc2)nc2n1CCS2	Bead autofluor 23470, BoNT-A LC inh2 inconclusive
CSc1nsc(SCC(=O)Nc2ccccc2C(=O)O)n1	none
O=C(CN1CCC(NC(=O)c2ccc(F)cc2)CC1)NCc1ccccc1F	Bead autofluor 17206
CCOc1ccc(NC(=O)C2CC(=O)N3CCCN=C3S2)cc1 (configuration not stated)	none
CCCCSc1cc(=O)n(-c2ccccc2)nc1C(=O)OCC	Bead autofluor 23302
CC(=O)c1ccc(OCC(O)CN2CCN(c3ccc(F)cc3)CC2)cc1 (configuration not stated)	BoNT F protease inconclusive
CC(C)OC(=O)c1cccnc1SCc1cc(=O)n2ccccc2n1	Bead autofluor 24425
COc1ccc(C)cc1S(=O)(=O)N1CCC(C)CC1	Bead autofluor 21743
O=C(Nc1cccc(Cl)c1N1CCCC1)c1ccc([N+](=O)[O-])o1	none
O=C(O)c1ccccc1C(c1ccc(O)cc1)c1ccc(O)cc1	none
O=C1NC[C@H](CCCCN2C[C@H](Cc3ccccc3)N(CC3CCCCC3)C(=O)C2=O)N(CC2CCCCC2)C1=O	none
C=CCOc1ccc(C2C(C(=O)c3cccs3)=C(O)C(=O)N2c2nnc(C)s2)cc1 (configuration not stated)	BoNT F protease 170
CC(C)OC(=O)c1c(NC(=O)CCC(=O)O)sc2c1CCCCC2	none
Cc1nc(C(F)(F)F)ccc1C(=O)N1CCCC(C(=O)O)CC1 (configuration not stated)	none
CN(Cc1ccccc1)C(=O)CN1C(=O)c2ccccc2C1=O	none
COc1ccc(OC)c(C2SCCN2S(C)(=O)=O)c1 (configuration not stated)	Bead autofluor 22914
CCOc1ccc(OCC)c(S(=O)(=O)N2CCCCC2C)c1 (configuration not stated)	Bead autofluor 16721
c1ccc(CN2CCN(Cc3c[nH]c4ccccc34)CC2)cc1	BoNT F protease inconclusive
CC(C)(C)c1ccc(CC(=O)N2CCC2(C)C(=O)NS(=O)(=O)c2ccc(Cl)s2)cc1 (configuration not stated)	none
Cc1onc(-c2ccccc2Cl)c1C(=O)Nc1cccnc1	Bead autofluor 20230
CCOC(=O)c1c(-c2ccccc2)csc1NC(=O)c1ccc(N2C(=O)CCC2=O)cc1	Bead autofluor 22792
CC(C)(C)NC(=O)CN(C(=O)CCN1CCCc2ccccc21)C(C)(C)C	Bead autofluor 20626
Cc1ccc2cc(C(c3nnnn3Cc3ccccc3)N3CCN(c4ccccc4)CC3)c(=O)[nH]c2c1 (configuration not stated)	Bead autofluor 23279
COc1ccc(-n2c(=O)cc(N3CCN(c4ccccc4OC)CC3)[nH]c2=O)cc1	none
c1ccc2c(COn3nnc4ccccc43)cccc2c1	Bead autofluor 21859
CC(C)Nc1cc(C(F)(F)F)nc(-c2ccccn2)n1	Bead autofluor 20659
Cc1[nH]c(=O)[nH]c1C(=O)CCCCC(=O)OCC(=O)Nc1ccccn1	BoNT F protease 69.9
COc1ccc(CN2CCN(C3CCSCC3)CC2CCO)c(C)c1C (configuration not stated)	none
Cc1ccccc1-c1nc(CN2CCC(C(=O)NCCN3CCOCC3)CC2)c(C)o1	none
Cc1ccccc1-n1c(SCC(=O)N2CCOCC2)nc(O)cc1=O	Bead autofluor 21580, BoNT-A LC inh2 inconclusive
COc1cc2c(cc1OC)C(COc1cccc(C(F)(F)F)c1)NCC2 (configuration not stated)	none
CCCCNC(=O)c1cc2c(=O)n3cccc(C)c3nc2n(Cc2ccncc2)c1=N	Bead autofluor 24016
Cc1ccc(OCC(=O)Nc2ccc(Cl)cc2C(=O)c2ccccc2)cc1	none
COC(=O)CSc1cc(C(F)(F)F)nc(-c2ccccn2)n1	none
CC(C)n1nc(C(=O)Nc2nc3ccc(S(C)(=O)=O)cc3s2)c2ccccc2c1=O	none
Cc1ccc(C(=O)Nc2ccccc2C(=O)O)cc1S(=O)(=O)NC1CCCCC1	none
CC1CC(C)CN(C(=O)CCNC(=O)Cn2ccc3ccccc3c2=O)C1 (configuration not stated)	none
CCOC(=O)CNC(=O)Cn1cnc2c(nnn2-c2cccc(Cl)c2)c1=O	Bead autofluor 23372
CCOC(=O)c1ccc(NC(=O)CSc2nc(=O)n(CCN3CCOCC3)c3c2CCC3)cc1	none
COc1ccccc1N(CC(=O)NC1CCCCC1)C(=O)CNC(=O)c1cccs1	none
Cc1cc(C)n2nc(CC(=O)NC3CCCCCC3)nc2n1	Bead autofluor 19846
C=C(C)CN(CC)c1nc(N)c(C#N)c(CC#N)c1C#N	Bead autofluor 20294, BoNT-A LC inh2 inconclusive
Cc1coc2c1c(C)cc1oc(=O)c(Cc3ccccc3)c(C)c12	Bead autofluor 24793
Nc1nonc1-c1noc(-c2ccccc2)n1	Bead autofluor 20869
O=C(CN(Cc1ccccc1)S(=O)(=O)c1ccc(Br)cc1)NCc1ccco1	Bead autofluor 23735
COc1cc2c(C(=O)N3CCN(C)CC3)c(C)n(C)c2cc1Br	none
CCOc1ccccc1NC(=O)CN(c1ccc(OC)cc1)S(=O)(=O)c1c(C)noc1C	Bead autofluor 16905
Cc1ccc(NC(=O)C(C)N2C(=O)C3C4CC(C(Br)C4Br)C3C2=O)cc1 (configuration not stated)	Bead autofluor 22632
Cc1cc(OCCSc2nnc(-c3cccs3)n2C)ccc1Cl	none
CC1CCCN(c2nc3c(c(=O)n(C)c(=O)n3C)n2CCSc2nc3ccccc3s2)C1 (configuration not stated)	Bead autofluor 20318
COc1cccc(N/C=C/C(=O)c2ccc(Br)cc2)c1	none
COc1ccc(-c2nn(-c3ccccc3)cc2CNC[C@H]2O[C@@H](n3cnc(C(N)=O)n3)[C@H](O)[C@@H]2O)cc1	none
CCOc1ccc(NC(=O)CNC(=O)c2nn(-c3ccc(OC)c(OC)c3)c(=O)c3ccccc23)cc1	none
COc1ccc(S(=O)(=O)NCc2cccs2)cc1	Bead autofluor 21782
COc1ccc(C(CNC(=O)c2cc(C)oc2C)N2CCOCC2)cc1 (configuration not stated)	Bead autofluor 16136
COc1ccc(-n2c(/C=C/c3ccc(O)c(OC)c3)nc3ccccc3c2=O)cc1	BoNT F protease 35.8
